The results in this text go back to ChEMBL document CHEMBL3988442, “University of Dundee, Small-Polar-MMV Screening Library” (2021).

Molecules are shown by their SMILES. For some assays here: Potency and affinity values are given separately.

Holding throughout (parameters): scale not given: direction of the effect not stated beside the values
The target of experiment [1] is Protein translocase subunit SecA (Escherichia coli (strain K12)) (UniProt P10408). In words: Assay to Identify E. coli SecA ATPase Inhibitors. Format: functional. To be noted: 30 µM.
Sequence of Protein translocase subunit SecA (Escherichia coli (strain K12)) (P10408 whole entry): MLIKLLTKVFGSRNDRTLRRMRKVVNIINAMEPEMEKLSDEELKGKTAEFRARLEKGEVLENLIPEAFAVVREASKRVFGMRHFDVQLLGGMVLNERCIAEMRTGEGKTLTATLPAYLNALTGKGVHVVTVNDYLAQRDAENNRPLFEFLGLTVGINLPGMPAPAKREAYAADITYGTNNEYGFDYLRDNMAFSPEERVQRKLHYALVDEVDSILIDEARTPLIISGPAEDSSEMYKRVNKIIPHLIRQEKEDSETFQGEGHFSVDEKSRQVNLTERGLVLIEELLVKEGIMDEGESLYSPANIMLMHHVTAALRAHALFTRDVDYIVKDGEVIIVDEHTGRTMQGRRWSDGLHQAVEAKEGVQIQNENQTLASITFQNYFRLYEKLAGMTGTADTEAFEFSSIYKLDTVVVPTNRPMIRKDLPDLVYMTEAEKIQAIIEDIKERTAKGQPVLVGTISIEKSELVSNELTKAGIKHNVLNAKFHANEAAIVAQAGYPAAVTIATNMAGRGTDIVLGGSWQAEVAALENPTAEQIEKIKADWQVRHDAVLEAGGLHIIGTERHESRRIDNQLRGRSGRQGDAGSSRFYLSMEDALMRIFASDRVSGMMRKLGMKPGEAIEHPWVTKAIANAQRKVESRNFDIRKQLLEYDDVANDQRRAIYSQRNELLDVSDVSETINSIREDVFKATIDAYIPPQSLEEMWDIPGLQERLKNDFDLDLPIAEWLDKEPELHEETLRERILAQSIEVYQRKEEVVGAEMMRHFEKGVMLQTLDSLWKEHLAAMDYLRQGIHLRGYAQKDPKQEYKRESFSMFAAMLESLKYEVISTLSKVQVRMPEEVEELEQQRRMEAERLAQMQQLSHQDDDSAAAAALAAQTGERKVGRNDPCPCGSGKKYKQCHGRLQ
The target of experiment [2] is T1, Ubiquitin-activating enzyme e1, putative (Leishmania donovani (strain BPK282A1)) (UniProt E9BSI1).
T1 sequence (whole entry): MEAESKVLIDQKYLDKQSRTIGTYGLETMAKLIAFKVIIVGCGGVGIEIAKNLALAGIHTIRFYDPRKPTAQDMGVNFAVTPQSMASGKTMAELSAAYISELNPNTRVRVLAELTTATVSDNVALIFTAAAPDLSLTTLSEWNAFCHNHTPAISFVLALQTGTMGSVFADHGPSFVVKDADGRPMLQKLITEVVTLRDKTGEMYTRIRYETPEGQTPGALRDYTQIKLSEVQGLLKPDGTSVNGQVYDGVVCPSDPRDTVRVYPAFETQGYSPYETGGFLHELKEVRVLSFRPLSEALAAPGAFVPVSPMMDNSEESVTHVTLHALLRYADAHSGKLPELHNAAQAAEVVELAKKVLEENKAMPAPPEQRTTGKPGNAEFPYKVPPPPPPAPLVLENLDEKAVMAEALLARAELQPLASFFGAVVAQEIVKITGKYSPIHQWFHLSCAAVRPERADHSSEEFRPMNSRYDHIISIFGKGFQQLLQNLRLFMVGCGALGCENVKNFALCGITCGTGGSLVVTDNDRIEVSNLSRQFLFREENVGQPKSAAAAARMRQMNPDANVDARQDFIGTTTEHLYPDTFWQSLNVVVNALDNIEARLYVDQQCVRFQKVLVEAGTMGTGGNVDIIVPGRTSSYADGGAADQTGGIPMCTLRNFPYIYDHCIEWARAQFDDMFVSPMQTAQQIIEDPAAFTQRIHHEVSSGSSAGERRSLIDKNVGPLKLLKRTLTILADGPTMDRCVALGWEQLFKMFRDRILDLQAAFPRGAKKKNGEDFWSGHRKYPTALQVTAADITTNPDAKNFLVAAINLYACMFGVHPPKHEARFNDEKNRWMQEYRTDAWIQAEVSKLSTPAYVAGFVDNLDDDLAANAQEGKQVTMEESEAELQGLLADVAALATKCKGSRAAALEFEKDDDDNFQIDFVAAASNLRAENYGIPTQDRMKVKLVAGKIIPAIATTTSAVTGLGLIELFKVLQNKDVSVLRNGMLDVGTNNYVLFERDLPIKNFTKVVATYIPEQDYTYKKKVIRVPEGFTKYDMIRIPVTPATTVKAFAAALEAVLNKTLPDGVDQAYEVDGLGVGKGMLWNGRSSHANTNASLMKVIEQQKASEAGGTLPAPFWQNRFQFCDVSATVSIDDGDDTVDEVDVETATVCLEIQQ
In words: Leishmania donovani Ubiquitin Activating Enzyme (LdE1). The following applies: 30 µM. Format: functional.

The target of experiment [3] is AMP-activated protein kinase, AMPK (Homo sapiens) (UniProt P54646+O43741+P54619+Q9UGJ0+Q9Y478+Q13131+Q9UGI9). The experiment in a line: AMP-dependent Kinase enzyme assay. An in vitro enzyme assay that detects ADP turnover that is directly proportional to AMPK activity. This uses naive AMPK that is activated during the assay with MK-8722. To be noted: 30 µM. Format: functional.

The target of experiment [4] is Sialic acid-binding Ig-like lectin 9 (Homo sapiens) (UniProt Q9Y336). The experiment in a line: Hs-Siglec9 ALPHAscreen SOP 20170721. The following applies: 10 µM. (In general: Alpha assays give light when donor and acceptor beads are brought close together.)
Sequence of Sialic acid-binding Ig-like lectin 9 (Homo sapiens) (Q9Y336 whole entry): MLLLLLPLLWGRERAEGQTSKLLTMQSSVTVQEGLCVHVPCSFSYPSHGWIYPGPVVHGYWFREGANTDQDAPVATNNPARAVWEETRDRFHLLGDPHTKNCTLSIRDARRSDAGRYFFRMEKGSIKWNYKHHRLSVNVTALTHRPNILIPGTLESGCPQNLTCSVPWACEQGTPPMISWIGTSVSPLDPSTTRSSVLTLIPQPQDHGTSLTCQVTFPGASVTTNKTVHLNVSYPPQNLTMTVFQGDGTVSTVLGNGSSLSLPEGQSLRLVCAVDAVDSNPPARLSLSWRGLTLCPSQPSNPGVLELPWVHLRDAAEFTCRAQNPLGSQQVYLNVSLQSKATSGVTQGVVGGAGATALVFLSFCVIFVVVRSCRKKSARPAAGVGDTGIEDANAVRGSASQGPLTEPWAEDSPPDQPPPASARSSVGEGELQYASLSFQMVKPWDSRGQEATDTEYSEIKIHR
For the next experiment, the system named is Trypanosoma cruzi. The experiment in a line: Trypanosoma cruzi phosphomannomutase and mannose-1-phosphate guanylyltransferase assay. Type of experiment: functional. To be noted: 10 µM.
The target of experiment [5] is T2, Arginase-2, mitochondrial (Homo sapiens) (UniProt P78540).
T2 sequence (whole entry): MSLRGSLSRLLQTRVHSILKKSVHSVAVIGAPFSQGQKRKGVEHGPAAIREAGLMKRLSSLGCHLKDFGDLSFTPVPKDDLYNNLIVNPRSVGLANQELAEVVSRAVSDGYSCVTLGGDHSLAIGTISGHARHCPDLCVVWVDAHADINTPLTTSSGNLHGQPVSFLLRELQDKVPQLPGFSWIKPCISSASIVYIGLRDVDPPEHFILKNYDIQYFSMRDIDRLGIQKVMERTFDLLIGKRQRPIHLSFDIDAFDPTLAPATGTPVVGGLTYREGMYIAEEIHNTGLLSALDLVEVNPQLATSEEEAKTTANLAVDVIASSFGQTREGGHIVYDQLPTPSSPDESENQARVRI
The experiment in a line: in vitro enzyme assay to detect the production of urea directly proportional to the activity of Arginase II. Further: in the data most compounds retested in dose-response had high values. Type of experiment: functional. The following applies: 33.3 µM.

For experiment [6], the target named is T3, Proteasome subunit beta (Trypanosoma cruzi) (UniProt O96673).
T3 sequence (whole entry): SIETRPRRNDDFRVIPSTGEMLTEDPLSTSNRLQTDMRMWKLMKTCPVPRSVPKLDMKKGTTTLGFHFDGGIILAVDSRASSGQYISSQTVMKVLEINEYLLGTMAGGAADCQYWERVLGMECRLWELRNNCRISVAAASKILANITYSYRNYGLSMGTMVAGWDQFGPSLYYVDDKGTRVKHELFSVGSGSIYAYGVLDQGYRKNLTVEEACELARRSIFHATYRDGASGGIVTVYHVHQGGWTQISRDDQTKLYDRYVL
The experiment in a line: Trypanosoma cruzi proteasome chymotrypsin-like activity (TcProtChymo) assay. Further: in the data most compounds retested in dose-response had high values. To be noted: 9.37 µM. Type of experiment: functional.

For the next experiment, the species on record is Homo sapiens. In words: To identify inhibition of the IFN signalling (Jak-Stat) pathway via expression of an eGFP reporter gene under the control of an IFN-stimulated response element (ISRE) containing MxA promoter. Format: functional. The following applies: 30 µM. Background: A reporter such as luciferase makes a cellular process visible.
Experiment [7] has as its target T4, Tyrosyl-tRNA synthetase, putative (Trypanosoma cruzi (strain CL Brener)) (UniProt Q4DSP6).
T4 sequence (whole entry): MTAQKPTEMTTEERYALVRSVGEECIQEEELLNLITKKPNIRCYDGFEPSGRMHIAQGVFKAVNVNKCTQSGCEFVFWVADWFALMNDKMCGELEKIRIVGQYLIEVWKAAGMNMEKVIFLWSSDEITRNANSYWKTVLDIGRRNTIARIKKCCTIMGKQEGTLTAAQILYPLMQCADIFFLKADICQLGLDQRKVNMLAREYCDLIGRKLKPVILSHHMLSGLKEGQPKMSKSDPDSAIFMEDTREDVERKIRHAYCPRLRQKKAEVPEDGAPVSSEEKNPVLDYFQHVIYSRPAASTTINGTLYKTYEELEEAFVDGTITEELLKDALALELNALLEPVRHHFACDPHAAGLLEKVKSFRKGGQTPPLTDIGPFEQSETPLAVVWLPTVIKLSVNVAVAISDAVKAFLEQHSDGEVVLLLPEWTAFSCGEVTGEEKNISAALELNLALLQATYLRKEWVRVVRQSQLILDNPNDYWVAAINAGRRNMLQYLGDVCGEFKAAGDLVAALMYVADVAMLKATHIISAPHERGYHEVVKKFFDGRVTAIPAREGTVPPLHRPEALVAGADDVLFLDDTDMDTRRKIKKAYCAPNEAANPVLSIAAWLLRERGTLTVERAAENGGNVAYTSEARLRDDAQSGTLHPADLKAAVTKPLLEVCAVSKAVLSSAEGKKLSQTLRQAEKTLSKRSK
The experiment in a line: Trypanosoma cruzi tyrosyl tRNA synthetase (TcYRS) _High Tyrosine SOP. Further: in the data most compounds retested in dose-response had high values. Format: functional. The following applies: 30 µM.

For experiment [8], the target named is T4, Tyrosyl-tRNA synthetase, putative (Trypanosoma cruzi (strain CL Brener)). The experiment in a line: Trypanosoma cruzi tyrosyl tRNA synthetase (TcYRS) SOP. Type of experiment: functional. The following applies: 30 µM.
Experiment [9] deals with Chromo domain-containing protein 1 (Saccharomyces cerevisiae (strain ATCC 204508 / S288c) (Baker's yeast)) (UniProt P32657). The experiment in a line: ScCHD-1 Enzyme Inhibition Assay. Further: in the data most compounds retested in dose-response had high values. The following applies: 30 µM. Format: functional.
Sequence of Chromo domain-containing protein 1 (Saccharomyces cerevisiae (strain ATCC 204508 / S288c) (Baker's yeast)) (P32657 whole entry, the tested form may be a part): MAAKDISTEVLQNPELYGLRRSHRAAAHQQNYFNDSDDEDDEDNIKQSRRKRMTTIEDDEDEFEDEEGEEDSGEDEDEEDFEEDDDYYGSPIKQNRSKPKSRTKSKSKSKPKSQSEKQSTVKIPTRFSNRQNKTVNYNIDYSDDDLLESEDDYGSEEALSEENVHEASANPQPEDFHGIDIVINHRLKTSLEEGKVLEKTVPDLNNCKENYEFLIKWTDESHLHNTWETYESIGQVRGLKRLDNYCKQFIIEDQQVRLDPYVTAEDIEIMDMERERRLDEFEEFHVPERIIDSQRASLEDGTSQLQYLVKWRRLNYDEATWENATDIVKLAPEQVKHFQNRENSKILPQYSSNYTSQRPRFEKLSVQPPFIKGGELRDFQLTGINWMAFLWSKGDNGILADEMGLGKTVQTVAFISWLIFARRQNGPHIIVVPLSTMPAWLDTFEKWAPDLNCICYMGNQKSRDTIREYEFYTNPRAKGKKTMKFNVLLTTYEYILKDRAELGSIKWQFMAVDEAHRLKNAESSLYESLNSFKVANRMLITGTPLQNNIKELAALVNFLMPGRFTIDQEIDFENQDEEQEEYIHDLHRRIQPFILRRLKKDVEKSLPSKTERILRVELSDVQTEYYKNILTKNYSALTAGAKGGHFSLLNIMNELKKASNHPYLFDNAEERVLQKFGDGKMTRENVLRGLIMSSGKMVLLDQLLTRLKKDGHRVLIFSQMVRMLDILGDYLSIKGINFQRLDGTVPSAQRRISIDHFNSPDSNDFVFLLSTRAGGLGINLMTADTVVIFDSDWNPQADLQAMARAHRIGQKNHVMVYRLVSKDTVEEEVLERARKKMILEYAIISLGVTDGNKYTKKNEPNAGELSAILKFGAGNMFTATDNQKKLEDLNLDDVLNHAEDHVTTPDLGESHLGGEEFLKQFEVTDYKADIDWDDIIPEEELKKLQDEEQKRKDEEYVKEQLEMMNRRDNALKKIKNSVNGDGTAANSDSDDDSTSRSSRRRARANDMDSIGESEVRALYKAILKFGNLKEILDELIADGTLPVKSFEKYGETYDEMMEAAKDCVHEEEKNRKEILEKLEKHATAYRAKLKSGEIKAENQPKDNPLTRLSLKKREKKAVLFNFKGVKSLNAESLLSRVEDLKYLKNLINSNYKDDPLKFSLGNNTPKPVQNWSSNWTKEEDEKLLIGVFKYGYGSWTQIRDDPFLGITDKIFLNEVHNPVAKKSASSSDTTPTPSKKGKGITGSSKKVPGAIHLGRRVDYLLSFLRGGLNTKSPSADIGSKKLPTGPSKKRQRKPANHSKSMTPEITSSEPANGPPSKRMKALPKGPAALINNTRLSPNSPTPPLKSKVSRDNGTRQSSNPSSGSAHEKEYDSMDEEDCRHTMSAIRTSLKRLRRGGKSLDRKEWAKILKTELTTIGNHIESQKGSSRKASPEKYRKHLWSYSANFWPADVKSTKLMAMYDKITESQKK

Consider `O=C(CCn1cncn1)NC1(c2cccc(Br)c2)CCC1`, for which the Percent Effect in experiment [1] was -3.55%; in [2], 20.8%; in [3], 1.67%; in [4], 13.7%; in the experiment on Trypanosoma cruzi, 3.44%; in experiment [5], 1.38%. The Percent Effect in [6] is 10.5%; in the experiment filed under Homo sapiens, -1.82%; in experiment [7], 3.23%; in experiment [8] it was 16.1%; in [9] it was -9.17%.
Take `CNC(=O)CS(=O)(=O)Cc1cc(Cl)c2c(c1)OCCCO2`: the Percent Effect was -1.64% in [1]; 12.7% in experiment [2]; -5.11% in [3]; -6.27% in experiment [4]; 3.87% in the experiment with Trypanosoma cruzi; -2.66% in experiment [5]. The Percent Effect in experiment [6] is 7.62%; in the experiment filed under Homo sapiens, -4.79%; in [7], 10.3%; in experiment [8] it was 24.1%; in [9], -6.28%.
Consider `O=C(c1cccc(CN2CCCC2)c1)N1CCCC(n2cncn2)C1` (stereo not given), for which the Percent Effect was -4.8% in [1]; 21.6% in experiment [2]; -12.1% in experiment [3]; -3.07% in [4]; -0.849% in the experiment on Trypanosoma cruzi; -10% in experiment [5]. The Percent Effect was 16.2% in [6]; 23.3% in the experiment listed under Homo sapiens; 6.4% in [7]; 16.1% in experiment [8]; -2.99% in experiment [9].
`CCN(Cc1ccco1)C(=O)Nc1cc(C(F)(F)F)c[nH]c1=O`: the Percent Effect in [1] was -7.27%; in [2] it was 10.5%; in experiment [3], 0.625%; in experiment [4] it was -6.37%; in the experiment on Trypanosoma cruzi it was -2.71%; in experiment [5] it was 0.719%. In addition, the Percent Effect was 2.79% in experiment [6]; -6.49% in the experiment listed under Homo sapiens; 4.43% in [7]; 13.6% in experiment [8]; -9.51% in experiment [9].
As to `Cc1ccc(C(=O)N2CCN(CCCSCC#N)CC2)o1`, the Percent Effect was -3.54% in experiment [1]; -5.48% in experiment [2]; 1.04% in [3]; 10.8% in experiment [4]; 1.98% in the experiment on Trypanosoma cruzi; -2.4% in [5]. The Percent Effect in [6] was found to be 6.42%; in the experiment filed under Homo sapiens, 18.1%; in [7], 4.17%; in experiment [8], 11.1%; in [9], 0.208%.
Consider `CCCNC(=O)c1c(-n2cnnn2)sc2c1CCC2`, for which the Percent Effect in experiment [1] was -1.2%; in [2], 7.89%; in experiment [3], 4.3%; in experiment [4], 2.22%; in the experiment on Trypanosoma cruzi, -9.45%; in [5], 3.55%. For the same compound, the Percent Effect in experiment [6] was 9.3%; in the experiment listed under Homo sapiens, 2.78%; in experiment [7], 5.32%; in experiment [8], 0%; in experiment [9], -5.31%.
Turning to `Cc1cc(C)n(CCC(=O)N2CCC(c3nc(C(C)C)no3)CC2)n1`, the Percent Effect was -2.78% in experiment [1]; 20.8% in experiment [2]; 4.41% in [3]; 11.6% in experiment [4]; 5.8% in the experiment on Trypanosoma cruzi; -40% in experiment [5]. Moreover, the Percent Effect in experiment [6] is 16.5%; in the experiment listed under Homo sapiens, -3.55%; in experiment [7], 6.45%; in [8], 18.5%; in experiment [9], -7.45%.
For the compound `COCc1ccccc1CNc1nnc(C)c(C)c1C#N`, the Percent Effect in experiment [1] was -6.03%; in experiment [2], 5.41%; in experiment [3], -21.1%; in experiment [4], -1.29%; with Trypanosoma cruzi, -1.39%; in experiment [5] it was 4.62%. Moreover, the Percent Effect in experiment [6] was 17.9%; in the experiment filed under Homo sapiens it was 30.3%; in experiment [7] it was 4.95%; in experiment [8] it was 6.1%; in experiment [9], -2.15%.
For the compound `CC(C)CCc1noc(CN2CCCN(C(=O)c3ccco3)CC2)n1`, the Percent Effect was -5.45% in experiment [1]; -8.22% in experiment [2]; -0.00644% in experiment [3]; 4.33% in experiment [4]; 2.38% with Trypanosoma cruzi; -11.2% in [5]. The Percent Effect was 3.68% in experiment [6]; 7.02% in the experiment filed under Homo sapiens; 3.12% in experiment [7]; 3.7% in [8]; -3.57% in experiment [9].
As for `CC(C)(C)c1nnc(CN2CCCC(c3cc(C(N)=O)[nH]n3)C2)o1` (stereo not given), the Percent Effect in experiment [1] was -6.11%; in experiment [2] it was 10.8%; in [3], -2.58%; in experiment [4] it was -2.88%; in the experiment with Trypanosoma cruzi it was -7.08%; in experiment [5], -10%. The Percent Effect is 3.78% in experiment [6]; 9% in the experiment filed under Homo sapiens; -2.46% in experiment [7]; -1.24% in experiment [8]; -5.5% in experiment [9].
